Screens from PubChem BioAssay.
Compounds with a hit are over-represented: about 14% of the library has one in this group of screens.
4-MU autofl = qHTS Assay for Spectroscopic Profiling in 4-MU Spectral Region. compound autofluorescence, 340/450 nm, 4-MU equivalents; active compounds read high. max dye-equivalent concentration, M. 59,000 tested, 11% active. AID 589, 2007; in the data active = max dye-equivalent concentration above about 10 nM; inconclusive = mostly about 1.1 nM to 9.6 nM
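Intrinsic fluorescence at 340/450 nm (ex/em) was read after 15 min at room temperature in pH 8.0, 100 mM Tris. Each compound concentration expressed as 4-MU-equivalent concentration from a six-point 4-MU standard series on each plate.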
AID923 = qHTS Assay for Allosteric/Competitive Inhibitors of Caspase-1: Spectroscopic Profiling in AFC Spectral Region. Potency, µM (series often up to 57.5 µM), without a hit: top-dose fluorescence increase, actives largely listed as activators. 75,000 tested, 1.1% active. compound fluorescence, AFC spectral region (405/520 nm). AID 923, 2007; note: potency is the fitted concentration of half-maximal effect; 0% is about no effect
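Compound autofluorescence profiled at 405 nm ex/520 nm em during kinetic caspase 1 run (50 nM enzyme, 5 uM Ac-WEHD-AFC, HEPES pH 7.5, 10 mM DTT). Titration up to 57 uM; baseline from regression intercept, normalized to AFC standard curve.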
HSD17B inhib = qHTS Assay for Inhibitors of HSD17B4, hydroxysteroid (17-beta) dehydrogenase 4; recombinant HSD17B10, NADH fluorescence kinetic; Potency, µM (series often up to 57.1 µM), for inactives: at the top dose activity change, negative = inhibition, actives largely listed as inhibitors; 75,000 tested, 7.6% active; 3-hydroxyacyl-CoA dehydrogenase type-2 (Homo sapiens), Q99714;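 note: the protocol describes HADH2 (HSD17B10) and not the HSD17B4 of the title; potency is the fitted concentration of half-maximal effect; % is set by controls: 0 for no effect and ±100 for the full control effect; nearly all actives have a fitted effect of over 70% in size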
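20 nM HADH2, pH 9.0 Tris/Tween; cpd preinc 15 min RT; start w/ 1 mM NAD+ + 90 uM b-hydroxybutyryl-CoA; kinetic fluor ex360/em450 q30s x 4 min; delta last-first.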
HADH2 inhib = qHTS Assay for Inhibitors of HADH2 (Hydroxyacyl-Coenzyme A Dehydrogenase, Type II); 3-hydroxyacyl-CoA dehydrogenase type-2 (Homo sapiens), Q99714; recombinant HADH2, NADH fluorescence, beta-hydroxybutyryl-CoA; Potency, µM (top dose mostly 57.1 µM), for inactives: at the top dose activity change, negative = inhibition, usual class: inhibitors; 73,000 tested, 3.4% active; note: potency is the fitted concentration of half-maximal effect; % is set by controls: 0 for no effect and ±100 for the full control effect; nearly all actives have a fitted effect of over 60% in size
Target sequence (Q99714 whole entry, looked up, one chain of several): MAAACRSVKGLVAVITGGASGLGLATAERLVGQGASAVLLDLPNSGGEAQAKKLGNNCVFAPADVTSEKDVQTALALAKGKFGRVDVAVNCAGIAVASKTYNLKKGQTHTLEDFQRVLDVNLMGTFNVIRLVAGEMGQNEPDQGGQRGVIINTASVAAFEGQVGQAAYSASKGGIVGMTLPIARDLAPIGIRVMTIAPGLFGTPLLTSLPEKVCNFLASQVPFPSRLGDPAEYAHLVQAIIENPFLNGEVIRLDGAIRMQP
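E. coli-expressed His-tagged HADH2 tested at 20 nM in alkaline Tris buffer (pH 9.0); oxidation of 90 uM beta-hydroxybutyryl-CoA with 1 mM NAD+ tracked fluorimetrically for 4 min.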
A350 autofl = qHTS Assay for Spectroscopic Profiling in A350 Spectral Region; Compound autofluorescence, 340/450 nm, Alexa 350 dye-equivalents; active compounds read high; max dye-equivalent concentration, M; 59,000 tested, 11% active; in the data active = max dye-equivalent concentration above about 10 nM; inconclusive = mostly about 1.1 nM to 9.6 nM
CRE-bla Fsk = Cell signaling CRE-BLA (Fsk stim) | CHO CRE-bla reporter (cAMP response element driving beta-lactamase), forskolin EC10, beta-lactamase ratio | Potency, µM (top dose mostly 38.2 µM), for inactives: at the highest dose activity change, negative = inhibition, most hits filed as activators | 71,000 tested, 2.5% active; active = well fitted activation curve with a large enough effect in the signal ratio, with a control signal flat, not every such curve was filed as active; inconclusive = small, poorly fitted or top-dose-only effect, or effect the other way, or a change in a side signal; the % refers to the signal ratio; note: potency is the fitted concentration of half-maximal effect; % of control where 0% means no effect
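Modulation of forskolin signalling: compounds in titration series added with EC10 NKH 477 to CHO cells carrying a CRE-driven beta-lactamase reporter, 3 h, 37C. CCF4 FRET ratio (460/530 nm, ex 405 nm) gives %activity and AC50.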
Numbers without * were called inactive; i = inactive; u = inconclusive; x = no result shown; [ ] = remark or other dose. Unless noted, calls come from the whole dose curve; as a rule, active = well fitted curve in the direction sought with a large enough effect; inconclusive = small, poorly fitted or top-dose-only effect, or another doubt; inactive = no such curve, though single readings can be large; an effect the other way counts as inactive or inconclusive.

SMILES	4-MU autofl	AID923	HSD17B inhib	HADH2 inhib	A350 autofl	CRE-bla Fsk
Cn1c(SCC(=O)NC2CCCC2)nnc1-c1ccc(S(=O)(=O)N2CCOCC2)cc1	i	-4%	32µM*	10%	i	-7%
CCOC(=O)N1CCN(C(=O)CCn2nc(-c3ccccc3)ccc2=O)CC1	9.6e-08M*	-1%	32µM*	4%	9.4e-08M*	u
COc1ccc(C2C3=C(CC(C)(C)CC3=O)Nc3n[nH]c(C)c32)cc1 (stereo unspecified)	1.3e-07M*	0%	16µM*	u	1.3e-07M*	23%
Cc1ccc(CNC(=O)CCc2nc3ccccc3c(=O)[nH]2)cc1	i	0%	3%	-2%	i	0%
CN(C)C=Nc1ncc2c3ccccc3n(Cc3ccccc3)c2c1C#N	3.9e-07M*	1%	-5%	32µM*	4.2e-07M*	u
Cc1noc(NS(=O)(=O)c2ccc(NC(=O)Nc3ccc(Cl)c(Cl)c3)cc2)c1C	i	1%	9%	-13%	i	u
Cc1noc(C)c1C(=O)Nc1sc2c(c1C(N)=O)CCCCC2	i	-2%	-6%	u	u	15%
COc1cc2c(OC)cccc2cc1C(=O)O	1.9e-07M*	0%	25µM*	25µM*	2.1e-07M*	-7%
COc1cccc(C(=O)Nc2ccc3nc(N4CCN(c5ncccn5)CC4)cc(C)c3c2)c1OC	1.1e-07M*	0%	7.9µM*	u	1.2e-07M*	u
Cc1ccc(-c2cc(C(=O)N3CCOCC3)c3ccccc3n2)cc1	u	1%	25µM*	u	u	u
CCCCn1c(-c2ccccc2)nc2c(=O)n(C)c(=O)[nH]c21	u	-2%	32µM*	80%	u	-7%
O=c1[nH]c(SCc2cc(=O)n3ccccc3n2)nc2c1CCC2	i	0%	2%	1%	i	u
Clc1ccc(CSc2ncn[nH]2)cc1	x	2%	2%	-7%	x	0%
Oc1c(C=Nc2cccnc2)sc2ccccc12	3.6e-08M*	x	x	x	4.4e-08M*	x
O=C(Nc1cccc(F)c1)N1CC2(CCN(C(=O)c3cccc(F)c3)CC2)C1	i	1%	6%	4%	i	-13%
CC(C)c1ccc2oc(-c3ccc(NC(=O)c4ncn[nH]4)cc3)nc2c1	4.4e-08M*	0%	20µM*	25µM*	4.1e-08M*	u
COc1ncc2ncc(=O)n(CCC#N)c2n1	i	0%	2%	-8%	i	0%
COC(=O)CSc1nc2cc(C)ccc2cc1C#N	u	-1%	u	-3%	1.1e-08M*	5%
CN(C)/C=N/c1c(C#N)nnn1Cc1ccccc1	i	1%	13%	-13%	i	8%
COC(=O)N1CCC[C@@]2(CCN(C(=O)Nc3cccc(C#N)c3)C2)C1	i	1%	2%	8%	i	-6%
Cc1cc(C)nc(N2CCCC(C(=O)NCCc3ccccc3F)C2)n1 (stereo unspecified)	i	0%	-8%	9%	u	7%
CCCCCNC(=O)c1ccc2c(=O)n(CC3CCCO3)c(=O)[nH]c2c1 (stereo unspecified)	2.3e-08M*	0%	32µM*	u	2.2e-08M*	u
CCCn1nc(C(=O)Nc2cc(C(=O)OC)ccc2C)c2ccccc2c1=O	1.3e-08M*	-1%	-5%	6%	1.4e-08M*	u
CC(C)(C)OC(=O)N1CC=C2C(C#N)=C(N)C(C#N)(C#N)[C@H](c3cccnc3)[C@H]2C1	1.2e-07M*	x	x	x	1.5e-07M*	x
O=C(NC1=NCCS1)c1nc(-c2ccccc2)n(-c2ccccc2)n1	i	0%	-4%	6%	i	-1%
SMILES	4-MU autofl	AID923	HSD17B inhib	HADH2 inhib	A350 autofl	CRE-bla Fsk
CCc1c2c(nc3ccc(OC)cc13)OC(CC)C2 (stereo unspecified)	x	0%	u	-2%	x	u
COc1ccc(-c2coc3ccc(O[C@@H]4O[C@@H](COC(C)=O)[C@@H](OC(C)=O)[C@@H](OC(C)=O)[C@H]4OC(C)=O)cc3c2=O)cc1	i	x	x	8%	i	u
O=C(CN1C(=O)CCSc2ccccc21)Nc1ccccc1	x	1%	-3%	-6%	x	x
O=C(N/N=C1/C[C@@H](O)[C@@H](O)[C@@H]2[C@H]3C(=O)N(c4ccc(F)cc4F)C(=O)[C@@H]3CC[C@@H]12)OCc1ccccc1	x	9%[11.5 µM]	-5%[11.4 µM]	-9%[11.4 µM]	x	x
Cc1nc(NC(C)c2ccccc2)c2oc3ccccc3c2n1 (stereo unspecified)	u	4%	-19%	-5%	u	u
Cc1nc2sc(C#N)c(N)c2c2c1CCCC2	3.7e-07M*	x	x	x	4.1e-07M*	x
Cc1nc2nc3c(c(=O)n2[nH]1)CCC3	i	0%	3%	4%	u	u
O=C1CC(Sc2nnc(-c3ccccc3O)o2)C(=O)N1c1ccccc1 (stereo unspecified)	i	2%	40µM*	-20%	i	u
Cc1c(NC(=O)Cn2cnc3c(=O)n(C)c(=O)n(C)c32)cccc1-c1nc2ccccc2o1	i	0%	-5%	5%	i	-6%
O=S(=O)(O)c1cc(O)c2c(O)c(N=Nc3cccc4ccccc34)c(S(=O)(=O)O)cc2c1	1.3e-08M*	-1%[11.5 µM]	-8%[11.4 µM]	-1%[11.4 µM]	1.5e-08M*	-14%[7.6 µM]
O=C(Cn1ccsc1=NC(=O)c1ccco1)c1ccccc1	1.1e-08M*	0%	3%	-21%	u	2%
COc1ccc(CC(=O)c2ccc(O)cc2O)cc1	x	-3%	0%	x	x	x
CCOC(=O)c1cc(C)[nH]c(=S)c1C#N	3.7e-08M*	0%	u	1.3µM*	3.8e-08M*	u
COC(=O)Nc1nc2c(s1)CCCC2	x	-1%	4%	1%	x	x
Cn1ncc2c(Nc3ccc(-c4ccccc4)cc3)ncnc21	1.5e-08M*	-3%	u	-22%	1.5e-08M*	u
CCN(CC)CCN1C(=O)C(=O)/C(=C(/O)c2ccc(F)cc2)C1c1ccncc1 (stereo unspecified)	i	x	x	x	i	x
CCOc1ccc(-c2nnn(CC(=O)Nc3cc(OC)ccc3OC)n2)cc1OCC	i	1%	3%	15%	u	3.2µM*
O=C(NCc1cccs1)C(Cc1ccccc1)n1cccc1 (stereo unspecified)	x	0%	-19%	-11%	x	-7%
CN(C)c1ccc(-c2nn3c(C4CCCCC4)nnc3s2)cc1	2.1e-07M*	2%	-27%	u	2.1e-07M*	u
